The values that follow come from PubChem BioAssay (EPA / NIEHS).

Where “and” joins values, the source holds several entries; their conditions need not be identical. Identical values can stand only once. More than one record can exist for a structure, and the calls need not agree. Calls of active or inactive are those of the source. Rule for the calls: active = hit-call score of the fitted dose curve at least 0.9, where 1 is the maximum; inactive = score below 0.9.

The assay is described as follows: CCTE_Shafer_MEA_acute_per_network_burst_electrodes_number_mean: CCTE's Neural Acute Assay for Mean Number of Electrodes in a Network Burst, Shafer Lab (AID 2284021).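 Note: curves fitted for decreases only so hits reduce electrodes per burst.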 The procedure: CCTE_Shafer_MEA_acute assay is conducted using Axion Biosystems 48 well microelectrode array (MEA) plates and Maestro recording system. Each well of the MEA plate contains a grid of 16 microelectrodes embedded in the culture surface. Electrically active cells, such as neurons, can be cultured over the electrodes, and electrical activity in these cells can be recorded extracellularly. The spontaneous firing of neurons is captured from each electrode on a microsecond timescale providing both temporally and spatially precise data. […] The CCTE_Shafer_MEA_acute assay uses primary cultures of rat cortical neurons. As these cultures mature over time, neural networks develop functional activity and form cohesive networks in which electrical activity can be highly coordinated. Baseline 40-minute recordings are made on days post-plating 13 or 15, followed by a secondary 40-minute recording after chemical exposure.CCTE_Shafer_MEA_acute_per_network_burst_electrodes_number_mean is a component of the CCTE_Shafer_MEA_acute assay. It measures the average number of electrodes with activity during a network burst (a temporally-clustered group of action potential firing across multiple electrodes) in a recording in a microelectrode array (MEA) using Axion Biosystems Maestro 768 channel amplifier with the AxIS adaptive spike detector. The recordings before and after chemical treatment are used to calculate a percent change in the mean number of electrodes participating in network bursts in each well.Data from the assay component CCTE_Shafer_MEA_acute_per_network_burst_electrodes_number_mean was analyzed into 1 assay endpoint. This assay endpoint, CCTE_Shafer_MEA_acute_per_network_burst_electrodes_number_mean, was analyzed in the negative analysis fitting direction relative to DMSO as the negative control and baseline of activity. Using a type of functional reporter, gain or loss-of-signal activity can be used to understand electrical activity.
Spontaneous activity in the cortical cultures was recorded using an Axion Biosystems Maestro 768 channel amplifier and Axion Integrated Studios (AxIS) v1.8 (or later) software. The amplifier recorded from all channels simultaneously (gain = 1200 x; sampling rate = 12.5 kHz/channel): raw signals were filtered with a Butterworth band-pass filter (300-5000 Hz), which filters out slower local field potentials leaving only fast potentials, i.e., "spikes", arising from extracellular currents associated with action potentials (Pine 2006; Wheeler and Nam 2011). On-line spike detection of filtered signals was conducted with the AxIS adaptive spike detector, using a threshold of 8x the root mean squared (rms) noise on each channel. Any electrodes with rms noise levels greater than 5 uV were grounded (e.g., no data were recorded). Once grounded, an electrode was grounded for the duration of the experiment. All recordings were conducted at 37 C. Wells were deemed usable if on the day of the exposure >/= 10 electrodes were active (defined as >/= 5 spikes/min). On DIV 13 or 15, a minimum of three wells from one cortical culture preparation were treated with each compound (0.03-40 uM). Prior to recording baseline activity, each mwMEA plate was placed in the Maestro at 37 C and allowed to sit for 20 min while firing rates stabilized. Baseline activity (40 min) was recorded before the addition of each compound. An additional 40 min of spontaneous activity was recorded in the presence of each compound. Changes in network parameters relative to baseline were assessed following compound treatment.
As for `CCCN(CCC)c1c([N+](=O)[O-])cc(C(F)(F)F)cc1[N+](=O)[O-]`, the AC50 was 8.36 µM (active).

For the molecule `Oc1ccc(Cl)cc1Cc1ccccc1`, the AC50 is 8.31 µM (active).

For `N#Cc1c(Cl)c(Cl)c(Cl)c(C#N)c1Cl`, the molecule was called inactive.

For `CC(C)N(C(=O)COc1nnc(C(F)(F)F)s1)c1ccc(F)cc1`, the molecule was classed as inactive.

Regarding `Clc1ccccc1-c1nnc(-c2ccccc2Cl)nn1`, the molecule was classed as inactive.

Take `C[C@H]1[C@H](c2ccc(Cl)cc2)SC(=O)N1C(=O)NC1CCCCC1`: the result was inactive.

As to `O=S1OCC2C(CO1)C1(Cl)C(Cl)=C(Cl)C2(Cl)C1(Cl)Cl` (centres undefined), the molecule was called inactive and the AC50 was 0.177 µM (active).

For the molecule `CCC(C)(C)C(=O)OC1=C(c2ccc(Cl)cc2Cl)C(=O)OC12CCCCC2`, the result was inactive.

Regarding `CC(C)OC(=O)Nc1cccc(Cl)c1`, the AC50 is 20 µM (active).

Turning to `O=C(O)CCCOc1ccc(Cl)cc1Cl`, the outcome was inactive.

As for `Oc1cc(Cl)ccc1Oc1ccc(Cl)cc1Cl`, the molecule was classed as inactive.

For the molecule `O=S(=O)(O)C(F)(F)C(F)(F)C(F)(F)C(F)(F)C(F)(F)C(F)(F)C(F)(F)C(F)(F)F`, the molecule was called inactive.

Consider `CNC(=O)CSP(=S)(OC)OC`, for which the call was inactive.

Consider `CCCN(CCOc1c(Cl)cc(Cl)cc1Cl)C(=O)n1ccnc1`, for which the call was inactive.

Take `CC1(C)C(C=C(Cl)Cl)C1C(=O)OC(C#N)c1ccc(F)c(Oc2ccccc2)c1` (centres undefined): the AC50 was 66.4 nM (active) and 796 nM (active).

As to `N#CN`, the molecule was classed as inactive.

As for `CC[C@H](C)[C@H]1O[C@]2(C=C[C@@H]1C)C[C@@H]1C[C@@H](C/C=C(\C)[C@@H](O[C@H]3C[C@H](OC)[C@@H](O[C@H]4C[C@H](OC)[C@@H](O)[C@H](C)O4)[C@H](C)O3)[C@@H](C)/C=C/C=C3\CO[C@@H]4[C@H](O)C(C)=C[C@@H](C(=O)O1)[C@]34O)O2` (tested in a mixture with another compound), the AC50 was 0.05 µM (active).

On to `O=[N+]([O-])/N=C1\NCCN1Cc1ccc(Cl)nc1`, for which the result was inactive.

For the molecule `COP(=S)(OC)Oc1ccc(SC)c(C)c1`, the call was inactive.

For the molecule `O=C1c2ccccc2C(=O)N1SC(Cl)(Cl)Cl`, the result was inactive.

Regarding `CCC(C)Nc1c([N+](=O)[O-])cc(C(C)(C)C)cc1[N+](=O)[O-]` (centres undefined), the outcome was inactive.

With `ClC1C(Cl)C(Cl)C(Cl)C(Cl)C1Cl` (centres undefined), the AC50 was 1.1 µM (active).

Consider `CNC(=O)/C=C(\C)OP(=O)(OC)OC`, for which the call was inactive.

The AC50 is the midpoint of the concentration-response curve, whichever way the signal moves.
